SMILES strings stand for the structures. Calls of active or inactive are those of the source.

In PubChem BioAssay one finds z-score and composite z-score data, which are given here for seven molecules.

A short description of assay [1]: E. coli DRC41 culture turbidity changes, primary screen, E. coli filamentation inducer project, strain DRC41, OD650, 48 h (AID 1152).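 Also: E. coli MC1000 strain DRC41 lacking acrAB efflux pump and sulA.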 Particulars: E. coli DRC41 (acrAB sulA), higher = more signal, called active from +8 up or from −8 down.
The nature of assay [2]: small-molecule binders of probe aLefty1, primary screen, biochemical, small-molecule microarray, 635/667 nm fluorescence (AID 1153).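 Also: score merges spot fluorescence with signal-to-noise ratio from the scanned slide images.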 Particulars: higher = more signal.
Assay [3] in a line: PSAC antagonists in infected red cells, primary screen, cell-based, P. falciparum Indochina, OD700, 1 h (AID 1154). As to conditions: P. falciparum Indochina infected RBC osmotic lysis, higher = more signal, called active from +8 up or from −8 down.
A short description of assay [4]: PSAC antagonists in infected red cells, primary screen, cell-based, P. falciparum Indochina, OD700, 2 h (AID 1155).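 Also: lysis reports solute entry through the parasite surface anion channel PSAC; channel blockers reduce lysis of infected cells.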 As to conditions: P. falciparum Indochina infected erythrocytes, osmotic lysis OD700; higher = more signal, called active from +8 up or from −8 down.
Assay [5] can be described thus: osmotic lysis modulators in infected erythrocytes, primary screen, PSAC antagonist project, cell-based, P. falciparum Indochina, OD700, 3 h (AID 1156). Particulars: higher = more signal, called active from +8 up or from −8 down.
The nature of assay [6]: PSAC antagonists in infected red cells, primary screen, cell-based, P. falciparum Indochina, OD700, 18 h (AID 1157). Particulars: P. falciparum Indochina infected erythrocytes, osmotic lysis OD700, 18 h; higher = more signal, called active from +8 up or from −8 down.
Assay [7] in a line: modulators of S6 phosphorylation in cells, primary screen, cell-based, A549, cytoblot, luminescence, serum-stimulated (AID 1158).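 Also: serum-stimulated A549 lung adenocarcinoma cells; signal is phosphorylated S6 detected by cytoblot immunostaining with HRP secondary.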 Particulars: A549 phospho-S6 cytoblot, 5 h, higher = more signal.
Assay [8] concerns the target NADPH oxidase 2 (Homo sapiens) (UniProt P04839). The assay is described as follows: NOX2-dependent H2O2 signal modulators, primary screen, NOX inhibitor project, cell-based, HEK293-NOX2, PMA-stimulated, Amplex Red fluorescence (AID 1159). Also: test concentration not given here. Particulars: 45 min, higher = more signal, called active from +8 up or from −8 down.
The target of assay [9] is NADPH oxidase 4 (Homo sapiens) (UniProt Q9NPH5). The assay is described as follows: NOX4-dependent H2O2 signal modulators, primary screen, NOX inhibitor project, cell-based, HEK293-NOX4, tetracycline-induced, Amplex Red fluorescence (AID 1160). As to conditions: 45 min, higher = more signal, called active from +8 up or from −8 down.
In assay [10] the target is NADPH oxidase 5 (Homo sapiens) (UniProt Q96PH1). The assay is described as follows: NOX5-dependent H2O2 signal modulators, primary screen, NOX inhibitor project, cell-based, HEK293-NOX5, Amplex Red fluorescence (AID 1161). As to conditions: HEK293-NOX5, ionomycin, 45 min, higher = more signal.
Assay [11] is described as follows: A549 cell viability effects, profiling panel, calcein-AM fluorescence, 48 h, basal (AID 1162). Also: test concentration not given here. As to conditions: higher = more signal.
Assay [12] in a line: adipocyte viability effects, profiling panel, cell-based, 3T3-L1 adipocytes, calcein-AM fluorescence, 48 h, basal (AID 1163). Also: test concentration not given here. As to conditions: 3T3-L1 adipocytes viability, higher = more signal.
Assay [13] is described as follows: HepG2 cell viability effects, profiling panel, calcein-AM fluorescence, 48 h, basal (AID 1164). Also: test concentration not given here. Particulars: higher = more signal.
Assay [14] in a line: MM1S cell viability effects, profiling panel, calcein-AM fluorescence, 48 h, basal (AID 1165).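 Also: viability of MM1S multiple myeloma cells under basal unstimulated conditions; test concentration not given here.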 As to conditions: higher = more signal.
A short description of assay [15]: basal RPMI8226 viability, no added stimulus, profiling panel, cell-based, calcein-AM fluorescence, 48 h, PK04 Diversity Set (AID 1166).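 Also: cells grown under basal conditions without added stimulus; test concentration not given here.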 As to conditions: RPMI8226 myeloma viability, higher = more signal.
A short description of assay [16]: basal HepG2 mitochondrial membrane potential changes, profiling panel, cell-based, JC-1 fluorescence, 24 h, 100 nL compound (AID 1167). Also: test concentration not given here. Particulars: higher = more signal.
Assay [17] in a line: basal 3T3-L1 adipocyte mitochondrial potential changes, profiling panel, cell-based, JC-1 fluorescence, 3T3-L1 adipocytes, 24 h, 100 nL compound (AID 1168). Also: test concentration not given here. As to conditions: JC-1 mitochondrial fluorescence, higher = more signal, called active from +8 up or from −8 down.
Assay [18] in a line: basal RPMI8226 mitochondrial membrane potential changes, profiling panel, cell-based, JC-1 fluorescence, 24 h, 100 nL compound (AID 1169). Also: test concentration not given here. As to conditions: RPMI8226 myeloma, JC-1 mitochondrial potential fluorescence, higher = more signal.
Assay [19] in a line: basal MM1S mitochondrial membrane potential changes, profiling panel, cell-based, JC-1 fluorescence, 24 h, 100 nL compound (AID 1170). Also: test concentration not given here. As to conditions: higher = more signal.
The nature of assay [20]: A549 lung cancer cell viability effects, profiling panel, resazurin fluorescence, 24 h, PK04 Diversity Set (AID 1171). Also: test concentration not given here. Particulars: higher = more signal, called active from +8 up or from −8 down.

Sequence of NADPH oxidase 4 (Homo sapiens) (Q9NPH5 whole entry, looked up): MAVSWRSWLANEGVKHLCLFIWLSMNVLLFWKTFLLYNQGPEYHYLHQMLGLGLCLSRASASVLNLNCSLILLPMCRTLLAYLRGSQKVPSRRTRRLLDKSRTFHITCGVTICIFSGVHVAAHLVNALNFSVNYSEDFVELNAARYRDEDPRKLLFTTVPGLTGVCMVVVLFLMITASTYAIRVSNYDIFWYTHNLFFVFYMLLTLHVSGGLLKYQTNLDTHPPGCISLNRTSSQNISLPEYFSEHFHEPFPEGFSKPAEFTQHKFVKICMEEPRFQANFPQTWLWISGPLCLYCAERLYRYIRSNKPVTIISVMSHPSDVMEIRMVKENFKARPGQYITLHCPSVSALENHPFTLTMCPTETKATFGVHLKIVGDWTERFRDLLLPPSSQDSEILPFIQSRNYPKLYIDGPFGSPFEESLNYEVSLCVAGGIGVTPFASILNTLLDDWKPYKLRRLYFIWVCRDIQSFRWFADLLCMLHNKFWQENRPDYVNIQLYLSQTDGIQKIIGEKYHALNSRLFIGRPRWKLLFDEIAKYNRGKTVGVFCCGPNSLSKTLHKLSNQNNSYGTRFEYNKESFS
Sequence of NADPH oxidase 2 (Homo sapiens) (P04839 whole entry, looked up): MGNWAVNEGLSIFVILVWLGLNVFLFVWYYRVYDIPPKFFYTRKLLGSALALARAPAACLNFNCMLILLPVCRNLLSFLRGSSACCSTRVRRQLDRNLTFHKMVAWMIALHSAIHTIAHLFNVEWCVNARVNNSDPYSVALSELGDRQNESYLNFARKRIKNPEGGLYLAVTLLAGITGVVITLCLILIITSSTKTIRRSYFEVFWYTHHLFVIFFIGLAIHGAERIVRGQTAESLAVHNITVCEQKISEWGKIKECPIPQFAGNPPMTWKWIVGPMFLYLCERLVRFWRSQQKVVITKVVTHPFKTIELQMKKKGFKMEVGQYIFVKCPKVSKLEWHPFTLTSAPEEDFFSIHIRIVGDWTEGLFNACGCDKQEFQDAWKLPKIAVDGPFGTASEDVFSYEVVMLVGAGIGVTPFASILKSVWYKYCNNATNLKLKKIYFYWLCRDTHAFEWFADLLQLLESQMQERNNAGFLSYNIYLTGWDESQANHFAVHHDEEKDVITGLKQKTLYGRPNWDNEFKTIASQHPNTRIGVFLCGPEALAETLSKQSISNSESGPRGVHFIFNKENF
Sequence of NADPH oxidase 5 (Homo sapiens) (Q96PH1 whole entry, looked up): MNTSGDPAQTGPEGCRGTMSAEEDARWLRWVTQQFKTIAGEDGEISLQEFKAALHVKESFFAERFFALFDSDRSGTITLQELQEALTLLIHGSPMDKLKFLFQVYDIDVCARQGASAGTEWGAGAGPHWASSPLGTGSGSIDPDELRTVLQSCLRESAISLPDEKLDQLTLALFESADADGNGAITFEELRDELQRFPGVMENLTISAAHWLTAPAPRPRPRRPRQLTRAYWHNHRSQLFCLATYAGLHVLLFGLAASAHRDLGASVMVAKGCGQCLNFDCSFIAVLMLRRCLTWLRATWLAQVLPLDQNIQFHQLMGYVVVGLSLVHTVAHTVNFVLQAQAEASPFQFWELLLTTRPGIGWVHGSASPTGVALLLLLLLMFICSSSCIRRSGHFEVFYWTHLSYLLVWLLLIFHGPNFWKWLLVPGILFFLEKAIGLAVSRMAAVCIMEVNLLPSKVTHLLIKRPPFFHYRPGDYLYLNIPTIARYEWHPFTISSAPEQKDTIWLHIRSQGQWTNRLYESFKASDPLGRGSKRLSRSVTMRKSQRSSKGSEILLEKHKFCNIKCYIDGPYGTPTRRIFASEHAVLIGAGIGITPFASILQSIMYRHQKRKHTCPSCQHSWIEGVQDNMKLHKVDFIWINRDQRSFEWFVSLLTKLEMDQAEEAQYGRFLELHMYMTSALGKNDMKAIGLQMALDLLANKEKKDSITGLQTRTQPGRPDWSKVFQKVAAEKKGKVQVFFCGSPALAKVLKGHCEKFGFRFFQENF

As for `CCCNC(=O)[C@@]1(C)c2ccccc2C(=O)N(Cc2cc(F)cc(C(F)(F)F)c2)[C@H]1c1ccc(CO)cc1`, the z-score was 0.119 (inactive) in assay [1]; 7.04 (inactive) in assay [3]; 0.576 (inactive) in [4]; 1.03 (inactive) in [5]; 0.644 (inactive) in assay [6]; 0.324 in assay [7]. In addition, the z-score is -1.29 (inactive) in [8]; -1.51 (inactive) in assay [9]; -2.07 in assay [10]; -0.575 in assay [11]; 0.237 in assay [12]; -0.14 in [13]. In addition, the z-score is -0.0049 in [14]; 1.18 in assay [15]; 2.08 in assay [16]; 0.224 (inactive) in [17]; 0.795 in assay [18]; -0.749 in assay [19]. Also, the z-score in [20] is 1.79 (inactive). The composite z-score in assay [2] was -0.252.
As to `CC(C)CNC(=O)[C@@]1(C)c2ccccc2C(=O)N(C(C)C)[C@H]1c1ccc(CO)cc1`, the z-score in assay [1] is -0.144 (inactive); in [3], 1.54 (inactive); in [4], 0.344 (inactive); in assay [5], 0.24 (inactive); in assay [6] it was -0.0642 (inactive); in [7], -0.53. Moreover, the z-score in assay [8] is -0.93 (inactive); in assay [9], 0.227 (inactive); in assay [10], -0.85; in assay [11], -0.238; in assay [12], -0.511; in assay [13], -0.178. Moreover, the z-score was 0.0151 in [14]; -0.847 in assay [15]; -0.372 in assay [16]; -0.638 (inactive) in assay [17]; 0.809 in [18]; -0.481 in assay [19]. In addition, in assay [20], the z-score is -0.0586 (inactive). Moreover, the composite z-score in assay [2] was 0.045.
As for `COCCOC(=O)N1C(=O)[C@@]2(c3cc(C#CC4=CCCCC4)ccc31)[C@H](c1ccc(OCCO)cc1)N1[C@H](c3ccccc3)[C@H](c3ccccc3)OC(=O)[C@H]1[C@@H]2C(=O)Nc1nc2ccccc2s1`, the z-score in [1] is 2.88 (inactive); in assay [3], 2.35 (inactive); in assay [4], 0.922 (inactive); in assay [5], -0.419 (inactive); in assay [6], 1.83 (inactive); in [7], 1.24. Besides, the z-score in assay [8] is 0.821 (inactive); in [9], 0.824 (inactive); in [10], 1.35; in assay [11] it was 0.642; in assay [12], 0.0841; in assay [13], -0.153. In addition, the z-score in assay [14] was -0.381; in [15] it was -0.259; in [16] it was -2.79; in assay [17] it was -0.216 (inactive); in assay [18], -0.932; in [19], -1.63. For the same molecule, the z-score in assay [20] is -0.057 (inactive). This molecule showed a composite z-score in assay [2] of 0.114.
Turning to `O=C1c2ccccc2[C@](Cc2ccccc2I)(C(=O)O)[C@H](c2ccc(CO)cc2)N1Cc1ccccc1C(F)(F)F`, the z-score in assay [1] was -0.0668 (inactive); in assay [3], 3.59 (inactive); in assay [4], 1.01 (inactive); in assay [5] it was 0.737 (inactive); in assay [6], 0.915 (inactive); in assay [7] it was -0.419. Moreover, the z-score in assay [8] was 1.66 (inactive); in [9], -0.832 (inactive); in [10], -0.533; in assay [11] it was -0.26; in assay [12] it was -0.24; in [13] it was 0.458. The z-score in assay [14] is -1.58; in assay [15], -2.58; in assay [16], -0.51; in assay [17], -0.476 (inactive); in assay [18] it was -0.832; in assay [19], -0.478. The z-score in assay [20] is 0.427 (inactive). In [2], this molecule registered a composite z-score of 0.215.
Consider `CC(C)(C)OC(=O)CC[C@@]1(C(=O)N2CCOCC2)N=C(c2ccc(OCCCO)cc2)O[C@@H]1c1ccccc1N=[N+]=[N-]`, for which the z-score in assay [1] was 1.96 (inactive); in [3] it was 30.9 (active); in assay [4], 28.1 (active); in assay [5] it was 1.09 (inactive); in assay [6], 7.36 (inactive); in [7], -0.242. In addition, the z-score is -3.49 (inactive) in assay [8]; 0.71 (inactive) in assay [9]; -2.04 in assay [10]; 0.962 in assay [11]; 0.122 in assay [12]; 0.169 in [13]. For the same molecule, the z-score was -0.49 in assay [14]; 0.338 in assay [15]; 2.09 in [16]; 5.5 (inactive) in [17]; -0.499 in assay [18]; -1.03 in assay [19]. Further, in assay [20], the z-score is 0.716 (inactive). Besides, in [2], the composite z-score is 0.394.
`O=C(NCC(O)CO)[C@]1(CCS(=O)(=O)c2ccccc2)N=C(c2ccc(OCCCO)cc2)O[C@@H]1c1ccccc1` (stereo not given in full): the z-score in [1] was -0.374 (inactive); in assay [3], 25.6 (active); in assay [4], 6.78 (inactive); in assay [5] it was 1.61 (inactive); in assay [6] it was 0.987 (inactive); in [7], -0.516. Further, the z-score is 1.4 (inactive) in [8]; 0.762 (inactive) in [9]; -0.186 in [10]; -0.206 in assay [11]; -0.13 in assay [12]; -0.635 in assay [13]. Further, the z-score in assay [14] was -0.37; in assay [15], -0.33; in [16], 0.22; in assay [17], -1.3 (inactive); in assay [18], -0.213; in assay [19], -0.824. Besides, the z-score in assay [20] is 0.562 (inactive). Also, the composite z-score in [2] came to 0.0371.
As to `O=C1O[C@H](c2ccccc2)[C@H](c2ccccc2)N2[C@H]1[C@@H](C(=O)NC[C@H](O)c1ccccc1)[C@]1(C(=O)Nc3ccc(C#CC4(O)CCCCCC4)cc31)[C@H]2c1ccccc1OCCO`, the z-score was 0.0511 (inactive) in assay [1]; 3.8 (inactive) in assay [3]; 2.21 (inactive) in [4]; -0.957 (inactive) in assay [5]; 2.07 (inactive) in assay [6]; -0.0056 in assay [7]. The z-score in assay [8] was 0.65 (inactive); in assay [9], 0.267 (inactive); in assay [10], 1.39; in assay [11] it was -0.509; in assay [12], 0.0001; in assay [13] it was -4.63. Besides, the z-score is -3.33 in assay [14]; -4.19 in assay [15]; -2.67 in assay [16]; 3.14 (inactive) in assay [17]; -0.99 in assay [18]; -2.01 in assay [19]. Further, in assay [20], the z-score is -1.39 (inactive). Besides, in assay [2], the composite z-score came out at 0.701.
